NTR1 agonist – agonists of human NTR1, primary screen, imaging, U2OS cells, beta-arrestin-GFP, high content. NTR1-U2OS beta-arrestin-GFP spot imaging, agonist mode. activation, % at 20 µM. AID 493036, 2011. Neurotensin receptor type 1 (Homo sapiens), P30989. 330,000 tested, 0.17% active;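 active means activation at or above 40% of the spot to cytoplasm intensity ratio, with at least 20 cells analyzed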;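 further: 0% = DMSO without peptide and 100% = 100 nM NTR1 peptide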
697 NFkB inh – inhibitors of PMA/ionomycin-induced NF-kB reporter, 697 cells, primary screen, B-cell NF-kB inhibitor project, cell-based, luminescence, uHTS; 330,000 tested, 0.33% active; AID 435022, 2010; inhibition, % at 4 µM; 697 B-cell NF-kB luciferase reporter, 16 h; in the data active means inhibition above about 35%
Beta apoptosis – inhibitors of cytokine-induced beta cell apoptosis, primary screen, luminescence | INS-1E cytokine-induced death, ATP luminescence, 48 h; percent of positive-control rescue, neutral wells zero | protection from apoptosis, % (concentration not given with the values) | 300,000 tested, 0.8% active | AID 435005, 2010;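 active means Every replicate reaches about 75%, or at least half do and their mean reaches it too, limit read from the data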;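 further: 0% = cytokine-treated negative control wells and 100% = positive control rescue; higher means more ATP so stronger rescue from cytokine killing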
Mdm2 MdmX PPI – inhibitors of human Mdm2-MdmX association, primary screen, cell-based, luminescence, split luciferase, SaOS-2, uHTS; Protein Mdm4 (Homo sapiens) + E3 ubiquitin-protein ligase Mdm2 (Homo sapiens), …; SaOS-2 split-luciferase Mdm2/MdmX complementation; inhibition, % at 8 µM; 330,000 tested, 3% active; AID 485346, 2010;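 active means inhibition of at least 50% at 8 µM in the primary screen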
Target sequence (O15151 whole entry, looked up): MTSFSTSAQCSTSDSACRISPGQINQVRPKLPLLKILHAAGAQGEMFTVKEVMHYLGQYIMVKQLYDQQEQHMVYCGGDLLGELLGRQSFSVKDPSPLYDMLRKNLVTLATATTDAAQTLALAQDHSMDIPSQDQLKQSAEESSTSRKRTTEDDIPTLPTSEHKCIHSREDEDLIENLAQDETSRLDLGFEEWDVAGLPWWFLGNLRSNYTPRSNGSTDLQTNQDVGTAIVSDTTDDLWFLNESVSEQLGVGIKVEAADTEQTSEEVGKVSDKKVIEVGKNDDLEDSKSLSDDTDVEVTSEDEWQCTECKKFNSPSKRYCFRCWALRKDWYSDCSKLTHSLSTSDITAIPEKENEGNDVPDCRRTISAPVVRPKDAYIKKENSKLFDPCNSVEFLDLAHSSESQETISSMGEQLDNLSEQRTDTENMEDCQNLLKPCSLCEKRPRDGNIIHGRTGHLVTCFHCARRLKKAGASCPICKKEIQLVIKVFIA
Target sequence (Q00987 whole entry, looked up): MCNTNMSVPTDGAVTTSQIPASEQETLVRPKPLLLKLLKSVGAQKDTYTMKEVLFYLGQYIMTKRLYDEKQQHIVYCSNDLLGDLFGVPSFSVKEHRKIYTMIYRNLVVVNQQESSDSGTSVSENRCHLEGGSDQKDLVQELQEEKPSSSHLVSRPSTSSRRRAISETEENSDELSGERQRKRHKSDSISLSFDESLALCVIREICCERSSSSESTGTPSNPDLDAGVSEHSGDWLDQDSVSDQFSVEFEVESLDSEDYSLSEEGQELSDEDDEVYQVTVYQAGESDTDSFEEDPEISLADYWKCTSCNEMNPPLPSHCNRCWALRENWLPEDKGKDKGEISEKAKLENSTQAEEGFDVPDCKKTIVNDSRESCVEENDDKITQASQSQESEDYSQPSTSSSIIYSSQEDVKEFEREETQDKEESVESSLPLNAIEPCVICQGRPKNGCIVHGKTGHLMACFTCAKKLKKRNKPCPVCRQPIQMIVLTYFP
Bfl-1 A1 inh – caspase 3/7 activation in MEF A1-2A-BIM cells, primary screen, A1 inhibitor project, cell-based, luminescence, HTS; Caspase-Glo 3/7 luminescence, 3 h; percent of clofoctol response, vehicle zero; caspase activation, % (concentration not given with the values); AID 2462, 2010; 330,000 tested, 0.066% active;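 active means over half of replicate activation scores above 10%, or exactly half above 10 with the replicate mean above 10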
Jurkat NFkB inh – inhibitors of induced NF-kB luciferase reporter, primary screen, TCR NF-kB activation inhibitor project, cell-based, luminescence, uHTS. Jurkat, PMA/ionomycin-induced NF-kB luciferase reporter. inhibition, % at 4 µM. 330,000 tested, 0.53% active. AID 435003, 2010; in the data active means inhibition above about 50%
Mdm2 MdmX conf – Mdm2-MdmX complex disruptors, retested hits, confirmation, luminescence, single concentration; inhibition, % at 8 µM; shares compounds with Mdm2 MdmX PPI; 10,000 tested, 55% active; Mdm2-MdmX binding, luminescent assay; in the data active means inhibition above about 40%
FLuc counter – full-length luciferase signal inhibition, confirmation, counter-screen for Mdm2/MdmX interaction inhibitor project, cell-based, single concentration, SaOS-2 | shares compounds with Mdm2 MdmX PPI | SaOS-2 full-length luciferase counterscreen, luminescence | inhibition, % at 8 µM | 6,200 tested, 77% active | AID 504607, 2011;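 active means mean inhibition at 8 µM reaching about 37%, which flags the compound as non-specific, limit read from the data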;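 further: p53-null SaOS-2 cells with luciferase driven by a doxycycline-inducible promoter; compound on cells about two nights before reading with doxycycline added after day one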
The depositor's hits bear a star; ? = inconclusive; . = not tested or not shown. In the library only some 3.8% were active in any assay of this set; here they are far more common.

SMILES | NTR1 agonist | 697 NFkB inh | Beta apoptosis | Mdm2 MdmX PPI | Bfl-1 A1 inh | Jurkat NFkB inh | Mdm2 MdmX conf | FLuc counter
Cc1ccc(-n2c(/C=C/c3ccccn3)nc3ccccc3c2=O)cc1 | 2.5 | 8.7 | . | 58.5* | . | -6.0 | 17.0 | .
CCCCn1c(=O)c(C(=O)Nc2ccccc2S(N)(=O)=O)c(O)c2ccccc21 | 4.2 | -15.4 | 3.2 | 51.9* | 0.3 | -9.8 | 48.2* | 39.5*
C=C[C@@H]1C2=CCOC(=O)C2=CO[C@H]1O[C@@H]1O[C@H](CO)[C@@H](O)[C@H](O)[C@H]1O | 2.6 | 14.6 | -3.4 | 8.3 | -0.8 | -14.7 | . | .
Clc1cc(Cl)cc(NC2=NCCS2)c1 | 0.5 | 14.4 | 3.2 | -18.9 | -1.3 | 8.0 | . | .
c1ccc2c(c1)Sc1ccccc1N2CC1CN2CCC1CC2 (stereo not given) | 9.5 | -29.0 | -1.9 | 74.6* | 1.3 | 8.0 | 44.3* | 84.5*
CC1Oc2cc3c(-c4c(O)cc(O)c5c(O)c6c(cc45)OC(C)C(C)C6=O)c(O)cc(O)c3c(O)c2C(=O)C1C (stereo not given) | 3.5 | -2.8 | 108.8* | 89.1* | -0.6 | 0.8 | 73.2* | 22.4
COC(=O)C1=C(c2cccc(OCc3ccccc3)c2)C[C@@H]2CC[C@H]1N2C(=O)NCc1ccc(Cl)cc1 | 1.2 | 10.3 | -3.5 | 6.7 | -0.6 | 14.7 | . | .
Cc1ccccc1-[n+]1c(-c2ccccc2)cc(-c2ccccc2)cc1-c1ccccc1 | 1.1 | -11.5 | 100.3* | 87.6* | 0.9 | 15.9 | 87.7* | 19.3
O=C1NC(=O)C(CCc2ccncc2)(Cc2cccc(Cl)c2Cl)C(=O)N1c1ccc(Br)cc1 (stereo not given) | -0.3 | -45.9 | -1.5 | 57.7* | -0.1 | 35.7 | 54.4* | 42.7*
CCCCn1c(=O)c(C(=O)NCc2ccncc2)c(O)c2ccccc21 | 1.6 | 1.0 | -7.6 | 50.6* | 0.6 | 4.7 | 19.6 | .
O=C1C(=O)c2ccccc2-c2ccccc21 | 0.5 | 15.4 | 121.1* | 99.1* | 0.5 | 34.4 | 100.0* | 0.4
O=c1c2ccccc2nc(/C=C/c2ccccc2O)n1-c1ccccc1O | -1.3 | -6.7 | 6.3 | 82.0* | 0.8 | 3.0 | 56.4* | 63.5*
COc1ccc(/C=C/C(=O)c2c(O)n(CCC3=CCCCC3)c(=O)[nH]c2=O)cc1 | 0.0 | 0.0 | -5.4 | 53.2* | -0.2 | 1.8 | 26.5 | .
O=C(/C=C/c1ccc2c(c1)OCO2)c1c(O)n(CCC2=CCCCC2)c(=O)[nH]c1=O | . | . | 0.5 | . | -0.3 | . | . | .
CC(C)CNC(=O)c1c(N)n(Cc2ccc3c(c2)OCO3)c2nc3ccccc3nc12 | 0.6 | -9.4 | -11.1 | 60.9* | -0.8 | -8.1 | 15.1 | .
Brc1ccc(-[n+]2c(-c3ccccc3)cc(-c3ccccc3)cc2-c2ccccc2)cc1 | 22.9 | -36.7 | 128.7* | 86.7* | -0.1 | 40.7 | 74.0* | 24.1
c1ccc(-c2nc(N3CCOCC3)s[n+]2-c2ccccc2)cc1 | -0.5 | -34.1 | -0.8 | -38.0 | -1.2 | -21.4 | . | .
COC(=O)C1=C(C)NC(C)=C(C(=O)OC)C1c1ccccc1[N+](=O)[O-] | 2.8 | -2.6 | . | 97.2* | -0.5 | 10.7 | 53.5* | 28.0
Clc1ccc(C(c2ccc(Cl)cc2)n2cc[n+](CC(OCc3ccc(Cl)cc3Cl)c3ccc(Cl)cc3Cl)c2)cc1 (stereo not given) | 15.9 | 19.0 | 121.5* | 100.4* | 0.0 | 16.7 | 69.8* | 28.6
Cc1ccc(C(=O)N[C@@H](C)CN2C3=NC[C@@H](Cc4ccccc4)N3C[C@H]2Cc2ccc(O)cc2)cc1Br | 16.1 | 7.2 | 5.9 | 69.4* | 1.0 | 6.5 | 33.0 | .
NS(=O)(=O)OC(CCc1ccccc1)C(Cl)(Cl)Cl (stereo not given) | -2.7 | -6.8 | -7.6 | 14.2 | -0.9 | -13.5 | . | .
C[C@H](NC(=O)N1C[C@H]2C[C@@H](C1)c1cccc(=O)n1C2)C(=O)Nc1ccccc1F | 3.3 | 3.9 | 0.1 | -23.3 | 1.1 | 6.1 | . | .
CCCCCn1c(=O)c(C(=O)Nc2cc(C)ccn2)c(O)c2ccccc21 | 1.8 | -37.2 | -3.0 | 10.4 | 0.3 | 9.1 | . | .
c1ccc(C(OCCN2CCN(c3ncccn3)CC2)c2ccccc2)cc1 | -0.1 | -10.7 | . | 8.7 | -0.2 | 5.5 | . | .
COC(=O)c1ccccc1-n1c(C)nc2ccccc2c1=O | 2.2 | -12.7 | -5.6 | 17.1 | ? | -0.8 | . | .
SMILES | NTR1 agonist | 697 NFkB inh | Beta apoptosis | Mdm2 MdmX PPI | Bfl-1 A1 inh | Jurkat NFkB inh | Mdm2 MdmX conf | FLuc counter
[O-]c1ccccc1-[n+]1c(-c2ccccc2)cc(-c2ccccc2)cc1-c1ccccc1 | 4.6 | -41.7 | 95.2* | 89.6* | -1.2 | 12.5 | 71.1* | 22.4
OC(c1cccc(Cl)c1)(c1cccc(Cl)c1)C1CN2CCC1CC2 (stereo not given) | 4.1 | 20.0 | 6.1 | 73.6* | -0.2 | 32.8 | 59.4* | 55.6*
CCCOC(=O)c1ccc(-[n+]2c(-c3ccccc3)cc(-c3ccccc3)cc2-c2ccccc2)cc1 | 40.0* | -43.3 | 123.0* | 89.2* | 0.0 | 15.5 | 86.8* | 17.5
O=C1/C(=C\c2ccccc2)C2OCC=C3CN4CCC56c7ccccc7N1C5C2C3CC46 (stereo not given) | 7.3 | -12.5 | -4.9 | 70.7* | -0.6 | 18.9 | 50.9* | 70.0*
C=C1[C@@H](C)[C@H]2[C@H](Cc3ccccc3)NC(=O)[C@]23OC(=O)/C=C/[C@H](O)CCC[C@@H](C)C/C=C/[C@H]3[C@@H]1O | 3.7 | 11.9 | -11.3 | 82.5* | 0.5 | 18.6 | 71.2* | 53.2*
Cc1sc2nc(COC(=O)Cc3ccccc3)[nH]c(=O)c2c1C | -0.5 | 22.7 | 6.5 | 2.7 | -0.4 | -1.0 | . | .
COC(=O)C1=C(c2cccc(C#N)c2)C[C@@H]2CC[C@H]1N2C(=O)NCCOc1ccccc1Cl | -0.3 | 0.1 | -14.4 | 13.6 | 0.1 | -5.7 | . | .

Compound activity (PubChem)
